# Where “and” joins values, the source holds several entries; their conditions need not be identical. Equal values may be shown once. Records with an inconclusive call do not appear. Where a call stands in place of a potency, no number is given. Calls of active or inactive are those of the source. Unless noted, the call rests on the fitted dose curve; in most records, active means well fitted curve in the direction sought with a large enough effect; inconclusive means small, poorly fitted or top-dose-only effect, or another doubt; inactive means no such curve, though single readings can be large; an effect the other way counts as inactive or inconclusive.
# How the values were obtained:
# [1] = biological target: Arylsulfatase A (Homo sapiens) (UniProt P15289); experiment: qHTS screen for enhancers of Arylsulfatase A (ASA1): LOPAC Validation Assay (AID 720538)
# Chain of Arylsulfatase A (Homo sapiens) (P15289 whole entry, looked up): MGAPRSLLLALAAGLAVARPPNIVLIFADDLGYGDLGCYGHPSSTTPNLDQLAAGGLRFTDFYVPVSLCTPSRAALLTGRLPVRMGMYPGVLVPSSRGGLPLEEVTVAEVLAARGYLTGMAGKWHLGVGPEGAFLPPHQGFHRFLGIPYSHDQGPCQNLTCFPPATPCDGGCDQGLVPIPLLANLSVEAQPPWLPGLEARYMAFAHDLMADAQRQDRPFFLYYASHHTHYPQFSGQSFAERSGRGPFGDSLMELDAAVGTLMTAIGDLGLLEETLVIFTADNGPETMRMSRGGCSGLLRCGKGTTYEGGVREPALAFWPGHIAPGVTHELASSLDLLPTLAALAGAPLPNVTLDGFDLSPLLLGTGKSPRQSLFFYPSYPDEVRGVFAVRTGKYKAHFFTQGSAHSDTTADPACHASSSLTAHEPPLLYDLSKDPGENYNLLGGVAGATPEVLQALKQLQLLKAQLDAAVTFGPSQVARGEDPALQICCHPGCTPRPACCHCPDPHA
# How it was run: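 Cell-based enhancement test: residual ASA activity in SV40-transformed I179S patient fibroblasts is measured by pNCS turnover (0.5mM final, 14h, room temperature) following 48h compound incubation; higher fluorescence indicates activation.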
# [2] = qHTS for compounds that reverse cellular toxicity of Amyloid beta (A-beta) peptide in yeast: LOPAC Validation Assay (AID 720559)
# How it was run: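 Here, A-beta-toxic yeast grow with test compounds at 30 C for 48 hr before optical density at 600 nm is recorded; data are normalized against DMSO and the FeCl3-clioquinol control.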
# [3] = qHTS for Activators of Parkin Expression: LOPAC Validation Assay (NLuc Reporter) (AID 720572)
# How it was run: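 Compound effects on Parkin promoter activity were measured as NanoLuc luminescence after 24 h at 37 C. The neuronal reporter line also carried FLuc, which was read first. LOPAC compounds were tested at 7 concentrations, with normalization to DMSO (0%) and positive control (100%).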
# [4] = Cell Proliferation Assay against the HBL1 Cell Line (AID 651646); settings: HBL1 DLBCL cells; at 46.1 µM (top of the series) unless noted;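 further: cells exposed to compound for 48 h before reading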
# How it was run: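 CellTiter-Glo luminescence after 48 h compound exposure at 37C gives percent activity, with DMSO as 100% and 9.2 uM bortezomib final as 0%. Cells: 500 log-phase HBL1 per well, RPMI plus 5% FBS.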
# [5] = Cell Proliferation Assay against the TMD8 Cell Line (Caspase readout at 16 hrs) (AID 651712)
# How it was run: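 Caspase-Glo luminescence measured apoptosis after a 16 h, 37 C compound exposure of TMD8 cells (500 cells/well, 5% FBS RPMI). DMSO set 0% and bortezomib at 9.2 uM final set 100% activity.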
# [6] = Cell Proliferation Assay against the TMD8 Cell Line (Caspase readout at 8 hrs) (AID 651713); further: potency means the concentration at half of the fitted maximal effect
# How it was run: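 Caspase 3/7 activation in ABC DLBCL TMD8 cells is measured by luminescence after an 8 h compound exposure at 37C. Relative light units are scaled between DMSO (0%) and 9.2 uM final bortezomib (100%).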
# [7] = qHTS for small molecule inhibitors of Yes1 kinase: Counter Assay (AID 686950);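 further: no kinase present so only ADP-Glo detection of a fixed ADP amount is tested; luminescence from ADP-Glo reporting ADP in a fixed ATP and ADP mixture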
# How it was run: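 ADP-Glo luminescence read after a 60 min room-temperature incubation of compound with an ATP/ADP mix (0.08 mM/0.02 mM) and no kinase, following a 20 min compound preincubation. Signal scaled between ATP+ADP (max) and 0.1 mM ATP-only (min) wells; Tris pH 7.5, Mg2+, DTT.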
# [8] = qHTS Assay for Identification of Small Molecule Antagonists for NFkB Signaling Pathway. (AID 624479; calls by dose curve;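 further: pathway stimulated with TNF alpha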)
# [9] = biological target: Tyrosine-protein kinase Yes (Homo sapiens) (UniProt P07947); experiment: qHTS for small molecule inhibitors of Yes1 kinase: Primary Screen (AID 686947); further: nearly all actives have a fitted effect of over 60% in size
# Chain of Tyrosine-protein kinase Yes (Homo sapiens) (P07947 whole entry, looked up): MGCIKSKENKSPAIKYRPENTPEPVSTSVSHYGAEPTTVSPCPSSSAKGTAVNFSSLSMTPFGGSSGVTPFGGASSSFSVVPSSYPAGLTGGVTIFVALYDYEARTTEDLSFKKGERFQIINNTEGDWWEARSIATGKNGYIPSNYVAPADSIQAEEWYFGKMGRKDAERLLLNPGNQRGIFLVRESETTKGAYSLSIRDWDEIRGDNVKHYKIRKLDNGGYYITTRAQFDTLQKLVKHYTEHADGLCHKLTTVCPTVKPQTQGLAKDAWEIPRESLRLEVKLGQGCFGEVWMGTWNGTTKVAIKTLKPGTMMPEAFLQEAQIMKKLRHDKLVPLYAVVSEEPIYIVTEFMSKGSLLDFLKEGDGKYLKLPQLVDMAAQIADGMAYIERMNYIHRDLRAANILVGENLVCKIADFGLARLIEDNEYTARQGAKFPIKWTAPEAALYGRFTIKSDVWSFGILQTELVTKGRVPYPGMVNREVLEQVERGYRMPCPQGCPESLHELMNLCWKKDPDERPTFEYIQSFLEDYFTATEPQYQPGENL
# How it was run: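 ADP-Glo luminescence reports ADP formed by 4 nM Yes1 phosphorylating poly(E4Y) (0.3 mg/mL) with 0.1 mM ATP for 60 min at room temperature, following 20 min compound preincubation; normalised between DMSO wells with and without enzyme.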
# [10] = qHTS assay for small molecule agonists of the antioxidant response element (ARE) signaling pathway (AID 651741; active means well fitted activation curve with a large enough effect in the signal ratio; the % refers to the signal ratio)
# How it was run: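 Beta-lactamase reporter under ARE control in HepG2 cells, 2,000 per well, was induced by 16 h compound treatment at 37 C. Read-out was fluorescence from LiveBLAzer B/G FRET substrate after 2 h at room temperature.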
# [11] = qHTS assay for small molecule activators of the p53 signaling pathway (AID 651743; active means well fitted activation curve with a large enough effect in the signal ratio, not every such curve was filed as active; the % refers to the signal ratio); settings: HCT-116 p53RE-bla, beta-lactamase FRET ratio, 16 h; activation: stronger effect = higher value
# How it was run: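 After 16 hours compound treatment at 37 C, HCT-116 cells stably expressing p53RE-driven beta-lactamase were loaded with LiveBLAzer B/G FRET substrate for 2 hours at room temperature. Fluorescence intensity served as the p53 activation read-out.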
# [12] = qHTS assay for small molecule disruptors of the mitochondrial membrane potential - 1 hr assay (AID 651754; calls by dose curve; further: nearly all actives have a fitted effect of over 35% in size)
# How it was run: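 Loss of mitochondrial potential shifts the cationic dye from red mitochondrial aggregates to green cytoplasmic monomers. Cells (HepG2) are treated with compound for 1 hr before a 30 min dye incubation at 37C.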
# [13] = qHTS assay for small molecule disruptors of the mitochondrial membrane potential - 5 hr assay (AID 651755; calls by dose curve; further: nearly all actives have a fitted effect of over 40% in size)
# How it was run: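 Membrane-potential dye readout: red aggregate (540 ex/590 em) versus green monomer (490 ex/535 em) fluorescence after 30 min dye loading, following 5 hr compound exposure at 37C of overnight-plated HepG2 cells.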
# [14] = biological target: Tumor necrosis factor (Homo sapiens) (UniProt P01375); experiment: qHTS assay to identify small molecules that stimulate Tumor Necrosis Factor-alpha (TNF-alpha) secretion (AID 651757; active means well fitted curve in the direction sought with a large enough effect in the signal ratio; the % refers to the signal ratio)
# Chain of Tumor necrosis factor (Homo sapiens) (P01375 whole entry, looked up): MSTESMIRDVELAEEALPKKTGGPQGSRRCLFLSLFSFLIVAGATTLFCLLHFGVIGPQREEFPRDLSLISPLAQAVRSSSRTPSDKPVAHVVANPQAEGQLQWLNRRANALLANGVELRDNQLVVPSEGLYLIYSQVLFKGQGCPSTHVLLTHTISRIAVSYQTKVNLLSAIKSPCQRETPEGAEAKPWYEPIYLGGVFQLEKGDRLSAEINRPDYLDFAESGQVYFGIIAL
# How it was run: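 Human monocytic THP-1 cells are plated, treated with compound and held at 37 C for 17 hrs. Labeled anti-TNF-alpha antibody mixture is then added; after 3 hr at room temperature, TR-FRET signal reports secreted TNF-alpha.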
# [15] = qHTS assay for environmental chemicals that activate the Aryl hydrocarbon Receptor (AhR) signaling pathway (AID 651777); settings: 1A2-DRE human hepatoma cells, luciferase, 24 h; stronger effect = higher value; further: nearly all actives have a fitted effect of over 15% in size
# How it was run: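 Human hepatoma 1A2-DRE cells stably carrying a DRE/CYP1A2 promoter–luciferase reporter, 1,200 cells/well, exposed to compound 24 hr at 37 C. Luciferase read by One-Glo luminescence after 30 min at room temperature; increased signal marks AhR activation.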
# [16] = biological target: Peroxisome proliferator-activated receptor alpha (Homo sapiens) (UniProt Q07869); experiment: qHTS assay for small molecule agonists of the peroxisome proliferator-activated receptor alpha (PPARalpha) signaling pathway (AID 651778); settings: PathHunter PPARalpha complementation, chemiluminescence, 6 h; max response: stronger effect = higher value; further: potency means the concentration at half of the fitted maximal effect
# Chain of Peroxisome proliferator-activated receptor alpha (Homo sapiens) (Q07869 whole entry, looked up): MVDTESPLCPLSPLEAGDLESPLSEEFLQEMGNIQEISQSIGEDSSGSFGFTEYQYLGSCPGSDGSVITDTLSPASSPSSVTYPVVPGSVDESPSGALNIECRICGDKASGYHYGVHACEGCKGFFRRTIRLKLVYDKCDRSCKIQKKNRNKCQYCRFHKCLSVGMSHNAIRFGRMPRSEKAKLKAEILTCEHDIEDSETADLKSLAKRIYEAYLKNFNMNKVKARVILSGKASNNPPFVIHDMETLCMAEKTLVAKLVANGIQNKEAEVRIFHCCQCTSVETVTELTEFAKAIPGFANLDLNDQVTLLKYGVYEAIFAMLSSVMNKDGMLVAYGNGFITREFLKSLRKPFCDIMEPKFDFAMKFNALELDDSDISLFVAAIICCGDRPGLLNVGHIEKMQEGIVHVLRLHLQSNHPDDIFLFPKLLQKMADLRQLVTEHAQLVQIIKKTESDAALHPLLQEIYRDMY
# How it was run: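 Chemiluminescence from complemented enzyme reported PPARalpha activation in cells after 6 hr of compound treatment at 37 C. The detection reagent was incubated for 60 min at room temperature, and compounds were scored as agonists.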
# [17] = biological target: Nuclear receptor ROR-gamma (Homo sapiens) (UniProt P51449); experiment: qHTS assay for small molecule antagonists of the retinoid-related orphan receptor gamma (ROR-gamma) signaling pathway (AID 651802);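 further: CHO cells with doxycycline-induced ROR-gamma expression; nearly all actives have a fitted effect of over 60% in size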
# Chain of Nuclear receptor ROR-gamma (Homo sapiens) (P51449 whole entry, looked up): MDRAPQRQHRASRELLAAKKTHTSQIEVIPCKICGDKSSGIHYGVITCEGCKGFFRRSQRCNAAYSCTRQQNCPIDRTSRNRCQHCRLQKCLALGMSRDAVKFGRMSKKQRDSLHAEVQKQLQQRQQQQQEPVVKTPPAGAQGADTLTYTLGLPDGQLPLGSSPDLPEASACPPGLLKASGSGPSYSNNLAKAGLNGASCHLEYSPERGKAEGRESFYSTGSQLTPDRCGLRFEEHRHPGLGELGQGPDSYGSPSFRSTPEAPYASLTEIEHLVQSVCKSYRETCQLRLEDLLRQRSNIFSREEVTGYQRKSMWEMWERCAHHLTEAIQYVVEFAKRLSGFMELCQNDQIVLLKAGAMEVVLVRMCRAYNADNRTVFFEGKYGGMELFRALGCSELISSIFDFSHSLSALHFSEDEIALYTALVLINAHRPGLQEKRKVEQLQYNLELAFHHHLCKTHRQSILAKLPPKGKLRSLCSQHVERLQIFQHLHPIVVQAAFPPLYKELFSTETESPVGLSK
# How it was run: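 Steps: cells dispensed; compound or DMSO transferred by pin tool; doxycycline added to induce the ROR response element-driven luciferase; plates held 16hr at 37C; ONE-Glo added and luminescence measured.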
# [18] = qHTS assay for small molecule agonists of the antioxidant response element (ARE) signaling pathway measured by Nrf2-dependant transcriptional activity - cell viability counter screen (AID 720653; active means well fitted curve in the direction sought with a large enough effect in the repeat runs; an effect the other way counts as inactive or inconclusive); settings: ARE-bla HepG2 viability, CellTiter-Glo ATP luminescence, 16 h; stronger effect = lower value
# How it was run: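 Cytotoxicity counter screen: intracellular ATP quantified by CellTiter-Glo luminescence in the same ARE-bla HepG2 plates, after 16 h compound exposure and a 2 h beta-lactamase substrate step.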
# [19] = qHTS assay to identify small molecules that stimulate interleukin-8 (IL-8) secretion (AID 651758; active means well fitted activation curve with a large enough effect in the signal ratio; the % refers to the signal ratio)
# How it was run: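 Secreted IL-8 measured homogeneously by TR-FRET (two labelled anti-IL-8 antibodies, 1-3 h at room temperature) after a 16 h, 37 C compound treatment of THP-1 cells at 2000 cells/well.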
structure (smiles),measurement,setting,value
CN1Cc2c(N)cccc2C(c2ccccc2)C1 (stereo unspecified),outcome,[1],inactive
same,outcome,[2],inactive
same,outcome,[3],inactive
C[C@@H]1CCN(C(=O)CC#N)C[C@@H]1N(C)c1ncnc2[nH]ccc12,"viability, percent of control",[4],97.5%
same,Potency,[5],inactive
same,Potency,[6],inactive
same,outcome,[7],inactive
CN(NC(=O)CC(=O)NN(C)C(=S)c1ccccc1)C(=S)c1ccccc1,Potency,[8],inactive
same,"viability, percent of control",[4],60.8%
same,Potency,[5],inactive
same,Potency,[6],inactive
same,Potency,[9],inactive
same,outcome,[7],inactive
Cc1ccccc1,Potency,[10],inactive
same,activation,[11],0.393% (inactive) and -4.17% (inactive)
same,outcome,[12],inactive
same,outcome,[13],inactive
same,outcome,[14],inactive
same,activation,[15],0.0379% (inactive) and -2.19% (inactive)
same,max response,[16],0.399% (inactive) and -0.58% (inactive)
same,outcome,[17],inactive
same,max response,[18],6.91% (inactive) and 8.68% (inactive)
CCC1(O)CC2CN(CCc3c([nH]c4ccccc34)[C@@](C(=O)OC)(c3cc4c(cc3OC)N(C=O)[C@H]3[C@](O)(C(=O)OC)[C@H](OC(C)=O)[C@]5(CC)C=CCN6CC[C@]43[C@@H]65)C2)C1 (stereo partly specified),Potency,[8],inactive
same,"viability, percent of control",[4],22.9%
same,Potency,[6],1.32 µM (active)
same,Potency,[9],inactive
same,outcome,[7],inactive
CCCCCCCC/C=C\CCCCCCCC(=O)O,Potency,[10],inactive
same,activation,[11],0.394% (inactive) and 0.396% (inactive)
same,outcome,[12],inactive
same,outcome,[13],inactive
same,outcome,[14],inactive
same,Potency,[19],inactive
same,activation,[15],-1.87% (inactive) and 0.641% (inactive)
same,Potency,[16],35.5 µM (active)
same,max response,[18],-10.5% (inactive) and 3.78% (inactive)
CC(NC(=O)Cc1cc(F)cc(F)c1)C(=O)NC(C(=O)OC(C)(C)C)c1ccccc1 (stereo unspecified),Potency,[8],inactive
same,"viability, percent of control",[4],103%
same,Potency,[5],inactive
same,Potency,[6],inactive
same,Potency,[9],inactive
same,outcome,[7],inactive
CCCCC/C=C\C/C=C\CCCCCCCC(=O)O,Potency,[10],inactive
same,activation,[11],1.23% (inactive) and -4.95% (inactive)
same,outcome,[12],inactive
same,outcome,[13],inactive
same,outcome,[14],inactive
same,activation,[15],0.916% (inactive) and -0.698% (inactive)
same,Potency,[16],44.7 µM (active) and 28.2 µM (active)
same,outcome,[17],inactive
same,max response,[18],-8.45% (inactive) and -16.5% (inactive)

# From PubChem BioAssay (NCATS)
